Outcome and AC50 data for 22 molecules are collected here from PubChem BioAssay (EPA / NIEHS).

Where “and” joins values, the source holds several entries; their conditions need not be identical. Identical values can stand only once. Results filed as inconclusive are left out. Calls of active or inactive are those of the source. The calls were made as follows, unless noted: active = hit-call score of the fitted dose curve at least 0.9, where 1 is the maximum; inactive = score below 0.9.

The first test can be described thus: CCTE_Harrill_HTTr_Apoptosis_MCF7: CCTE's 6-hour Apoptosis Assessment for the High-Throughput Transcriptomics (HTTr) Platform, in MCF-7 cells cultured in DMEM + 10% fetal bovine serum, Harrill Lab (AID 2284011). In short, it runs like this:
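Read-out: CellEvent Caspase 3/7 Green signal by high content imaging, gain-of-signal indicating apoptosis. MCF-7 cells, DMEM + 10% FBS, eight-point dilution series, 6 h exposure. Curves fitted bidirectionally relative to DMSO negative control.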
As for `CCCCCCCCCCCCC[N+](C)(C)Cc1ccccc1`, the outcome was inactive. Still for that read-out and setting: then `CCCCCCCCn1sc(Cl)c(Cl)c1=O`, with “inactive”; and `CCC(Cc1c(I)cc(I)c(N)c1I)C(=O)O` (stereo not drawn), with “inactive”. In the case of `Cc1cccc(C)n1`, the result was inactive. The same measure, in the same setting: then `CN(N=O)C(=O)N[C@@H]1[C@@H](O)[C@H](O)[C@@H](CO)O[C@@H]1O`, with “inactive”; and `CCCCCCCCCCCCCCCCC`, with “inactive”. As to `Cc1cnccn1`, the result was inactive. Still for that read-out and setting: then `CN(C)C(C)(C)CO`, with “inactive”; and `CSc1ccc(Cl)cc1`, with “inactive”. On the same count and under the same terms, then `CC(=O)CCC(C)C`, with “inactive”. For the molecule `CCN=c1cc2oc3cc(NCC)c(C)cc3c(-c3ccccc3C(=O)OCC)c-2cc1C`, the concentration at half-maximal activity (AC50) was 96.9 nM (active) and 51.2 nM (active). Consider `O=C(c1ccccc1)c1ccc(O)cc1O`, for which the result was inactive. The same measure, in the same setting: then `CCc1ccc(C)nc1`, with “inactive”; and `CC(C)(C)c1cc(CCC(=O)OCC(COC(=O)CCc2cc(C(C)(C)C)c(O)c(C(C)(C)C)c2)(COC(=O)CCc2cc(C(C)(C)C)c(O)c(C(C)(C)C)c2)COC(=O)CCc2cc(C(C)(C)C)c(O)c(C(C)(C)C)c2)cc(C(C)(C)C)c1O`, with “inactive”. On to `O=S(=O)(O)c1ccc(Cl)cc1`, for which the outcome was inactive. With `CC1CCCCC1`, the outcome was inactive.

With `CCCCCCCCCc1ccc(OCCO)cc1`, the result was inactive. Take `Brc1ccccn1`: the result was inactive. With `CSc1ccc(O)cc1C`, the result was inactive. On the same count and under the same terms, then `CCCCCCCC/C=C\CCCCCCCC(=O)N(C)CC(=O)O`, with “inactive”; and `CCOC(=O)C1CC(=O)C(=C(O)C2CC2)C(=O)C1` (stereo not drawn), with “inactive”; and `Cc1cc(=O)[nH]c(C(C)C)n1`, with “inactive”.

The next test in a line: CCTE_Harrill_HTTr_CellCount_MCF7: CCTE's Cell Proliferation Assessment for the High-Throughput Transcriptomics (HTTr) Platform, Harrill Lab (AID 2284012; active = hit-call score of the fitted dose curve at least 0.9, where 1 is the maximum;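 also: count of Hoechst-stained nuclei per well by high-content imaging in MCF-7 cells; cells exposed to compound for six hours; intended direction is loss of nuclei count meaning fewer cells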). In outline:
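For this full-screen endpoint, MCF-7 cultures received eight compound dilutions for six hours. Well nuclei counts from Hoechst imaging were analyzed relative to DMSO.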
In the case of `CCCCCCCCCCCCC[N+](C)(C)Cc1ccccc1`, the outcome was inactive. Turning to `CCCCCCCCn1sc(Cl)c(Cl)c1=O`, the result was inactive. Take `Cc1cccc(C)n1`: the molecule was called inactive. In the case of `CN(N=O)C(=O)N[C@@H]1[C@@H](O)[C@H](O)[C@@H](CO)O[C@@H]1O`, the call was inactive.

Turning to `Cc1cnccn1`, the outcome was inactive. Still for that read-out and setting: then `CN(C)C(C)(C)CO`, with “inactive”; and `CC(=O)CCC(C)C`, with “inactive”. Same read-out and setting: then `CCN=c1cc2oc3cc(NCC)c(C)cc3c(-c3ccccc3C(=O)OCC)c-2cc1C`, with “inactive”; and `CCc1ccc(C)nc1`, with “inactive”; and `CC(C)(C)c1cc(CCC(=O)OCC(COC(=O)CCc2cc(C(C)(C)C)c(O)c(C(C)(C)C)c2)(COC(=O)CCc2cc(C(C)(C)C)c(O)c(C(C)(C)C)c2)COC(=O)CCc2cc(C(C)(C)C)c(O)c(C(C)(C)C)c2)cc(C(C)(C)C)c1O`, with “inactive”. Turning to `CC1CCCCC1`, the outcome was inactive.

Take `CCCCCCCCCc1ccc(OCCO)cc1`: the molecule was classed as inactive. For `Brc1ccccn1`, the molecule was classed as inactive. Same read-out and setting: then `CSc1ccc(O)cc1C`, with “inactive”; and `CCCCCCCC/C=C\CCCCCCCC(=O)N(C)CC(=O)O`, with “inactive”. Take `Cc1cc(=O)[nH]c(C(C)C)n1`: the outcome was inactive.
